# Where “and” joins values, the source holds several entries; their conditions need not be identical. Identical values can stand only once. Results filed as inconclusive are left out. Calls of active or inactive are those of the source.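 Rule for the calls, unless noted: active = compounds whose cell count with miR-34 switched on is under 0.7 times the count with it off; inactive = the rest.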
# Key:
# [1] = liver-stage malaria parasite growth inhibition, primary screen, cell-based, HepG2, luciferase luminescence, HepG2 viability (AID 624349; in the data active = parasite load remaining mostly below about 12%, no sharp cut-off; inactive = mostly above about 10%;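 note: 100% = mean of DMSO negative control wells on the same plate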); conditions: P. berghei liver stage in HepG2, luciferase luminescence, concentration not given here; parasite load remaining: stronger effect = lower value; viability: measured here: HepG2 viability without parasites
# [2] = molecular target: 6-phosphogluconate dehydrogenase, decarboxylating (Homo sapiens) (UniProt P52209); assay: 6PGD enzyme inhibitors, primary screen, biochemical, human, recombinant enzyme, NADPH absorbance (AID 1159550;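 active = at least 20% inhibition of 6-phosphogluconate dehydrogenase activity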); conditions: recombinant 6PGD, NADPH absorbance 341 nm; at 10 µM; stronger effect = higher value
# [3] = growth inhibition of DIPG glioma cells, dose response, cell-based, JHH-DIPG-1, MIPE4.0, CellTiter-Glo, qHTS (AID 1347062; cut-off not given, nearly all actives have AC50 up to about 27 µM;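 for AC50: cells exposed to compound for two days before readout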); conditions: JHH-DIPG-1 viability, CellTiter-Glo ATP luminescence
# [4] = growth inhibition of DIPG glioma cells, dose response, cell-based, SU-DIPG-IV, MIPE4.0, CellTiter-Glo, qHTS (AID 1347063; cut-off not given, nearly all actives have AC50 up to about 30 µM;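 note: compound exposure lasted 48 hours before the viability readout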); conditions: SU-DIPG-IV viability, CellTiter-Glo ATP luminescence
# [5] = sensitizers of A549 cells to miR-34 induction, primary screen, imaging, A549 dox-inducible miR-34, nuclei and caspase counts (AID 1347080); conditions: A549 miR-34 inducible, Hoechst nuclei count, 48 h
# [6] = survival rescue of mitochondrial mutant cells in low glucose, primary screen, MELAS cybrids, Rieske KO mouse fibroblasts, CellTiter-Glo (AID 1508586;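 active = mean z-score across replicates of 1.96 or higher in either the MELAS or the Rieske mutant cell line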;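 note: z relative to plate mean and SD of compound and empty wells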)
# [7] = viability rescue of complex I mutant cybrids, primary screen, cell-based, galactose medium, ATP luminescence (AID 1645843;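 active = z-score of at least 1.8 in each of two replicates, scored against plate mean and spread of sample wells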;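 note: positive z means more ATP and so rescue of galactose-driven cybrid death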); conditions: complex I mutant cybrid cells, 72 h, stronger effect = higher value
# [8] = hESC survival regulators, cell-based (AID 493140; call rule not given here;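 note: cells exposed to compounds for four days before counting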); conditions: human embryonic stem cell survival screen; stronger effect = higher value
# [9] = growth inhibition of DIPG glioma cells, dose response, cell-based, SU-DIPG-XIII, MIPE4.0, CellTiter-Glo, qHTS (AID 1347061; cut-off not given, nearly all actives have AC50 up to about 37 µM;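 note: cells exposed to compound for 48 hours before readout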); conditions: SU-DIPG-XIII viability, CellTiter-Glo ATP luminescence
# [10] = molecular target: NAD(+) hydrolase SARM1 (Homo sapiens) (UniProt Q6SZW1); assay: SARM1 TIR NADase inhibitors, cell lysate, NAD-Glo luminescence (AID 1508614;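 active = compound whose remaining NAD level is above about 45 nM, limit read from the data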;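 note: higher remaining NAD means stronger inhibition of SARM1 NADase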); conditions: SAM-TIR HEK293T lysate NADase, at 1 µM, stronger effect = higher value
# [11] = molecular target: Mitogen-activated protein kinase 7 (Homo sapiens) (UniProt Q13164); assay: ERK5 transactivation activators in reporter cells, primary screen, cell-based, HTS (AID 1508626;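 active = luciferase signal above three times the same-plate solvent-only control wells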;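 note: luciferase driven by Gal4-ERK5 fusion binding five Gal4 sites before minimal TATA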); conditions: HeLa Gal4-ERK5 transactivation, 18 h, at 5 µM, stronger effect = higher value
# [12] = stronger effect = lower value, cell number ratio, induced over uninduced
# [13] = measured here: relative caspase fold change +Dox/-Dox
# [14] = measured here: total cells with miR-34 induction, stronger effect = lower value
# [15] = measured here: total cells without miR-34 induction
# [16] = MELAS cybrid survival, CellTiter-Glo 48 h, stronger effect = higher value
# [17] = Rieske KO mouse fibroblast survival, CellTiter-Glo 72 h
# Sequence of Mitogen-activated protein kinase 7 (Homo sapiens) (Q13164 whole entry, looked up, the tested form may be a part): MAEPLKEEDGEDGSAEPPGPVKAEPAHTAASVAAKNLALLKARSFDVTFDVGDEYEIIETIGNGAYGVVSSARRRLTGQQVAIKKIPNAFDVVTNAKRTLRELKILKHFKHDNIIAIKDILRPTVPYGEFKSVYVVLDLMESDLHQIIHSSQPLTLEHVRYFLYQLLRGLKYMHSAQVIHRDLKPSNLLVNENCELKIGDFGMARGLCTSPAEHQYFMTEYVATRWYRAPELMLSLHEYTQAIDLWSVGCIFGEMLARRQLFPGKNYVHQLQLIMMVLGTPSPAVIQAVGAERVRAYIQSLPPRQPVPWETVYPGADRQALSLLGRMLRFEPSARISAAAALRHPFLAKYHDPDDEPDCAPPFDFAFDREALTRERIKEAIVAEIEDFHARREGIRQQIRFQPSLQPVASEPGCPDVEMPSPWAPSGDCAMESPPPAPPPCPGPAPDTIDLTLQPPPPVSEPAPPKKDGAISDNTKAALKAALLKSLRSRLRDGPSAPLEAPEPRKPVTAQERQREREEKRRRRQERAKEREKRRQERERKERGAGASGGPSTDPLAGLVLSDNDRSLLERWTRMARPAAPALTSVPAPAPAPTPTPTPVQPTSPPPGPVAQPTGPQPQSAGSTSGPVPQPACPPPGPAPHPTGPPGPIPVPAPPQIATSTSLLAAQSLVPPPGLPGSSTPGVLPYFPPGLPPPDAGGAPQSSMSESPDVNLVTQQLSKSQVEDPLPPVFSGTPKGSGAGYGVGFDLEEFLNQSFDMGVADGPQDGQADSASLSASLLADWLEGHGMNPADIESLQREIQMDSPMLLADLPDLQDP
# Sequence of 6-phosphogluconate dehydrogenase, decarboxylating (Homo sapiens) (P52209 whole entry, looked up): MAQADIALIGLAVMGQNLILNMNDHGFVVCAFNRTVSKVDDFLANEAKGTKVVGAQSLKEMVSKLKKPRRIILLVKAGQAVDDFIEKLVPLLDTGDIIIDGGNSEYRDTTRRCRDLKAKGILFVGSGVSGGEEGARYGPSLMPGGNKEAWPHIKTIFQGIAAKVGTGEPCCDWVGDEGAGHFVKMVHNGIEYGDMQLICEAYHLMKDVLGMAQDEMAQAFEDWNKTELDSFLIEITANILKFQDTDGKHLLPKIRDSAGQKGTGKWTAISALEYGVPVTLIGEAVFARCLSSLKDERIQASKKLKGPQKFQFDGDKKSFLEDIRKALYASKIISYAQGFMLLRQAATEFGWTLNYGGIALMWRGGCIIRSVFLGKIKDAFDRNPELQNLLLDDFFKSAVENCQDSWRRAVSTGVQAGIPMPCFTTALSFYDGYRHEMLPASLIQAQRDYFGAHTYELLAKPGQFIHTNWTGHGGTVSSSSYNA
# Sequence of NAD(+) hydrolase SARM1 (Homo sapiens) (Q6SZW1 whole entry, looked up, the tested form may be a part): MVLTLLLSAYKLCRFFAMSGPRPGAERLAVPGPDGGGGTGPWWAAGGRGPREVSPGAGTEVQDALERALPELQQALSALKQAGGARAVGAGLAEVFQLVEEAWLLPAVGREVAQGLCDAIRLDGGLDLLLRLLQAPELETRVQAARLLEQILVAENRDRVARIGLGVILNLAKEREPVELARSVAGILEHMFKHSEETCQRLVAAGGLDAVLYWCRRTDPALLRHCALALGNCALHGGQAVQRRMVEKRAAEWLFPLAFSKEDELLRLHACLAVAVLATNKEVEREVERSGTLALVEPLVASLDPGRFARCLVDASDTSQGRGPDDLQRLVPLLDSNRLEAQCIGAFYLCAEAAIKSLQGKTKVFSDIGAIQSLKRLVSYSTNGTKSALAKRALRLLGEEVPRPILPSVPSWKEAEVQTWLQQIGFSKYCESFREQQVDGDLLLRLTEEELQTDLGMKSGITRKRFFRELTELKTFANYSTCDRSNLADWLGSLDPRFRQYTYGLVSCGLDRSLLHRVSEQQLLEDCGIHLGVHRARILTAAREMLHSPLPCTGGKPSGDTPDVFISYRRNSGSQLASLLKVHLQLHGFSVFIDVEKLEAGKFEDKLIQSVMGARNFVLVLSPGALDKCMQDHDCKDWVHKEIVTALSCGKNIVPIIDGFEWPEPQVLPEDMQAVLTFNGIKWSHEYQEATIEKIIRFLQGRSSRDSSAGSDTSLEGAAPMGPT
smiles,measurement,setting,value
CC[C@@]1(O)C[C@H](O[C@H]2C[C@H](N(C)C)[C@H](O[C@H]3C[C@H](O)[C@H](O[C@H]4CCC(=O)[C@H](C)O4)[C@H](C)O3)[C@H](C)O2)c2c(cc3c(c2O)C(=O)c2c(O)cccc2C3=O)[C@H]1C(=O)OC,parasite load remaining,[1],-0.835% (inactive)
same,viability,[1],14.5%
same,inhibition,[2],13.5% (inactive)
same,AC50,[3],0.332 µM (active)
same,AC50,[4],0.469 µM (active)
same,fold change,[5]; [12],1.94 (inactive)
same,fold change,[5]; [13],0.972
same,cell count,[5]; [14],1190
same,cell count,[5]; [15],612
same,z-score,[6]; [16],0.116
same,z-score,[6]; [17],2.56
same,z-score,[7],-1.88 (inactive)
O=C(O)Cc1nn(Cc2ccc(Br)cc2F)c(=O)c2ccccc12,inhibition,[2],11.5% (inactive)
same,fold change,[5]; [12],0.972 (inactive)
same,fold change,[5]; [13],0.601
same,cell count,[5]; [14],8710
same,cell count,[5]; [15],8960
same,z-score,[7],0.945 (inactive)
CC(=O)[C@H]1CC[C@H]2[C@@H]3CCC4=CC(=O)CC[C@]4(C)[C@H]3CC[C@]12C,survival,[8],8.58 (inactive)
same,inhibition,[2],14.1% (inactive)
same,AC50,[9],1.87 µM (active)
same,outcome,[3],inactive
same,fold change,[5]; [12],1.08 (inactive) and 0.812 (inactive) and 0.853 (inactive)
same,fold change,[5]; [13],0.82 and 1.33 and 1.49
same,cell count,[5]; [14],8120 and 7150 and 6560
same,cell count,[5]; [15],7520 and 8800 and 7700
same,z-score,[6]; [16],-0.398 (inactive) and 0.245 (inactive)
same,z-score,[6]; [17],-0.301 and 1.24
same,remaining NAD,[10],10 nM (inactive)
same,luciferase signal,[11],28 AU (inactive)
same,z-score,[7],-0.485 (inactive) and -1.04 (inactive)
C[C@H]1O[C@@H](O[C@H]2[C@@H](O)C[C@H](O[C@H]3[C@@H](O)C[C@H](O[C@H]4CC[C@@]5(C)[C@H](CC[C@@H]6[C@@H]5C[C@@H](O)[C@]5(C)[C@@H](C7=CC(=O)OC7)CC[C@]65O)C4)O[C@@H]3C)O[C@@H]2C)C[C@H](O)[C@@H]1O,survival,[8],0.667 (inactive)
same,parasite load remaining,[1],-10.5% (inactive) and 8.38% (inactive)
same,viability,[1],46.2% and 21%
same,inhibition,[2],-1.7% (inactive)
same,AC50,[9],0.0959 µM (active)
same,AC50,[3],0.0303 µM (active)
same,AC50,[4],0.241 µM (active)
same,fold change,[5]; [12],0.979 (inactive)
same,fold change,[5]; [13],2.27
same,cell count,[5]; [14],512
same,cell count,[5]; [15],523
same,z-score,[6]; [16],-1.21 (inactive)
same,z-score,[6]; [17],0.0199
same,remaining NAD,[10],10 nM (inactive)
same,luciferase signal,[11],24 AU (inactive)
C[C@H](CCC(=O)O)[C@H]1CC[C@H]2[C@@H]3[C@H](O)C[C@@H]4C[C@H](O)CC[C@]4(C)[C@H]3CC[C@]12C,survival,[8],11.7 (inactive)
same,parasite load remaining,[1],42% (inactive) and 91.9% (inactive)
same,viability,[1],46.4% and 85.3%
same,inhibition,[2],-1.04% (inactive)
same,outcome,[9],inactive
same,outcome,[3],inactive
same,outcome,[4],inactive
same,fold change,[5]; [12],0.917 (inactive)
same,fold change,[5]; [13],1.03
same,cell count,[5]; [14],9290
same,cell count,[5]; [15],10100
same,z-score,[6]; [16],0.377 (inactive)
same,z-score,[6]; [17],-0.0721
same,remaining NAD,[10],10 nM (inactive)
same,luciferase signal,[11],112 AU (inactive)
CC1(C)[C@@H](O)CC[C@]2(C)[C@H]3C(=O)C=C4[C@@H]5C[C@@](C)(C(=O)O)CC[C@]5(C)CC[C@@]4(C)[C@]3(C)CC[C@@H]12,inhibition,[2],6.1% (inactive)
same,outcome,[9],inactive
same,outcome,[3],inactive
same,outcome,[4],inactive
same,remaining NAD,[10],10 nM (inactive)
same,luciferase signal,[11],56 AU (inactive)
O=C(O)C1=CCNCC1,inhibition,[2],13% (inactive)
same,fold change,[5]; [12],1 (inactive) and 0.973 (inactive)
same,fold change,[5]; [13],1.35 and 1.1
same,cell count,[5]; [14],9950 and 8720
same,cell count,[5]; [15],9930 and 8960
same,z-score,[7],0.645 (inactive) and -0.22 (inactive)
O=C(O)c1cc(=O)c2ccc(Cl)cc2[nH]1,inhibition,[2],15.5% (inactive)
same,fold change,[5]; [12],0.965 (inactive)
same,fold change,[5]; [13],1.21
same,cell count,[5]; [14],8410
same,cell count,[5]; [15],8710
same,z-score,[7],-0.2 (inactive)
O=C(/C=C/c1ccc(O)c(O)c1)O[C@H](Cc1ccc(O)c(O)c1)C(=O)O,inhibition,[2],-3.01% (inactive)
same,fold change,[5]; [12],0.903 (inactive) and 0.98 (inactive)
same,fold change,[5]; [13],1.31 and 0.699
same,cell count,[5]; [14],5220 and 9720
same,cell count,[5]; [15],5780 and 9920
same,luciferase signal,[11],44 AU (inactive)
same,z-score,[7],0.02 (inactive)
CN[C@H](CC(C)C)C(=O)N[C@H]1C(=O)N[C@@H](CC(N)=O)C(=O)N[C@H]2C(=O)N[C@H]3C(=O)N[C@H](C(=O)N[C@H](C(=O)O)c4cc(O)cc(O)c4-c4cc3ccc4O)[C@H](O)c3ccc(c(Cl)c3)Oc3cc2cc(c3O[C@@H]2O[C@H](CO)[C@@H](O)[C@H](O)[C@H]2O[C@H]2C[C@](C)(N)[C@H](O)[C@H](C)O2)Oc2ccc(cc2Cl)[C@H]1O,survival,[8],13.8 (inactive)
same,parasite load remaining,[1],70.2% (inactive)
same,viability,[1],74.3%
same,inhibition,[2],3.51% (inactive)
same,outcome,[9],inactive
same,outcome,[3],inactive
same,outcome,[4],inactive
same,fold change,[5]; [12],0.946 (inactive)
same,fold change,[5]; [13],1.32
same,cell count,[5]; [14],9810
same,cell count,[5]; [15],10400
same,remaining NAD,[10],10 nM (inactive)
same,luciferase signal,[11],68 AU (inactive)
same,z-score,[7],0.26 (inactive)
CC1(C)[C@@H](O[C@H]2O[C@H](C(=O)O)[C@@H](O)[C@H](O)[C@H]2O[C@@H]2O[C@H](C(=O)O)[C@@H](O)[C@H](O)[C@H]2O)CC[C@]2(C)[C@H]3C(=O)C=C4[C@@H]5C[C@@](C)(C(=O)O)CC[C@]5(C)CC[C@@]4(C)[C@]3(C)CC[C@@H]12,inhibition,[2],11% (inactive)
same,outcome,[9],inactive
same,outcome,[3],inactive
same,outcome,[4],inactive
C[C@@]12C[C@@]3(O)O[C@@H](O1)[C@]1(COC(=O)c4ccccc4)[C@H]3C[C@@]12O[C@@H]1O[C@H](CO)[C@@H](O)[C@H](O)[C@H]1O,inhibition,[2],-7.19% (inactive)
same,outcome,[9],inactive
same,outcome,[3],inactive
same,luciferase signal,[11],60 AU (inactive)
CO/N=C(\C(=O)N[C@@H]1C(=O)N2C(C(=O)O)=C(COC(N)=O)CS[C@H]12)c1ccco1,parasite load remaining,[1],120% (inactive)
same,viability,[1],107%
same,inhibition,[2],-1.88% (inactive)
same,fold change,[5]; [12],0.899 (inactive)
same,fold change,[5]; [13],1.25
same,cell count,[5]; [14],8800
same,cell count,[5]; [15],9790
same,z-score,[6]; [16],-0.736 (inactive)
same,z-score,[6]; [17],-1.31
same,remaining NAD,[10],10 nM (inactive)
same,luciferase signal,[11],48 AU (inactive)
C[N+]1(C)[C@@H]2CC[C@H]1CC(OC(=O)C(O)c1ccccc1)C2 (stereo partly drawn),inhibition,[2],-20.5% (inactive)
same,fold change,[5]; [12],0.938 (inactive)
same,fold change,[5]; [13],0.48
same,cell count,[5]; [14],8390
same,cell count,[5]; [15],8940
same,z-score,[6]; [16],-0.289 (inactive)
same,z-score,[6]; [17],-0.189
same,remaining NAD,[10],10 nM (inactive)
same,luciferase signal,[11],20 AU (inactive)
